In PubChem BioAssay AID1060 (Emory University Molecular Libraries Screening Center, 2008):
Results with a measured potency or affinity are listed apart. The source made the active and inactive calls.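 The calls were made as follows: active = fitted half-inhibition concentration at or below a set limit, with percent of control there at most 60; inactive = the rest.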

These compounds were tested against Estrogen receptor beta (Homo sapiens) (UniProt Q92731) (assay: ERβ–SRC-3 coactivator interaction inhibitors, confirmation, orthogonal assay, biochemical, ELISA, streptavidin-HRP readout (AID 1060)). Details: ERbeta-SRC-3 coactivator binding ELISA; series mostly up to 50 µM; percent of control: at the top concentration.
Chain of Estrogen receptor beta (Homo sapiens) (Q92731 whole entry, looked up): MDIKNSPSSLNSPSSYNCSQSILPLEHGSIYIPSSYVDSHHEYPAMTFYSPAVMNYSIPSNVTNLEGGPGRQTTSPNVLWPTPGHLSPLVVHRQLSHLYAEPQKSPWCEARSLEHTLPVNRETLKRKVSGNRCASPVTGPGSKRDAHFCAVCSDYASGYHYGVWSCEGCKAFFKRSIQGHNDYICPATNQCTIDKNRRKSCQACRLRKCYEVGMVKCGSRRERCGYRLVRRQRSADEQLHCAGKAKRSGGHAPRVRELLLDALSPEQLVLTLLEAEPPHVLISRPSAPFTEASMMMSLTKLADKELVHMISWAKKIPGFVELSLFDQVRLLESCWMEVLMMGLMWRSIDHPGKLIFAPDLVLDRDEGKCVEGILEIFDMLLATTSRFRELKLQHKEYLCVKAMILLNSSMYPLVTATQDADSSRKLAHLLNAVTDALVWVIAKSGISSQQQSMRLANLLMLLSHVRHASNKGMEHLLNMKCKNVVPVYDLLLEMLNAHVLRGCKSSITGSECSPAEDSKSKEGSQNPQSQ

Percent of control, inactive:
Cc1cc(C)cc(OCC(=O)Nc2ccc(N3CCCC3)cc2)c1 117%
CCC(=O)Nc1ccc(C(=O)Cn2nc(C(=O)O)c3ccccc3c2=O)cc1 109%
CCC(=O)Nc1cccc(NC(C)=O)c1 101%
NC(=O)c1cccc2c1C(=O)N(C1CCCCC1)C2 118%
CCCNCC1COc2ccccc2O1 (stereo unspecified) 109%
CSc1nc2c(c(=O)[nH]1)C(c1cccs1)C1=C(CCCC1=O)N2 (stereo unspecified) 132%
COc1ccc2nc(-c3ccco3)c(-c3ccco3)nc2c1 62.9%
COc1ccccc1-c1nnc2sc(-c3cnccn3)nn12 97%
CC1CC(C(F)(F)C(F)(F)F)n2nc(C(=O)O)cc2N1 (stereo unspecified) 114%
COc1ccc2c(=O)c3c(=O)n(Cc4ccco4)c(-c4ccco4)nc3oc2c1 131%
Cc1ccc(C(=O)CSC2=C(C#N)C(c3ccco3)CC(=O)N2)c(C)c1 (stereo unspecified) 134%
CCc1cc(=O)[nH]c(SCC(=O)Nc2ccc(C(=O)OC)cc2)n1 102%
Cc1sc2ncnc(NCc3ccco3)c2c1C 141%
O=S(=O)(Nc1ncnc2sc3c(c12)CCC3)c1ccc2ccccc2c1 131%
Cc1cc(-c2csc(N)n2)c(C)n1C 97.3%
COc1ccc(CCNC(=O)c2ccc3nc(-c4ccco4)c(-c4ccco4)nc3c2)cc1OC 99.6%
